This note sets out measurements from PubChem BioAssay AID618 (Sanford-Burnham Center for Chemical Genomics, 2007).

In all, about 87,000 compounds went through this assay and about 540 (0.62%) were called active. How the calls were made is not given here. Only a selection was taken, and actives are over-represented in it overall. Measured potencies and affinities stand elsewhere.

This test in a line: MT1-MMP gene expression reporter suppression – cell-based, luciferase reporter, luminescence (AID 618).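 Further: actives suppress MT1-MMP promoter-driven transcription so potencies describe inhibitors.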 Conditions: MT1-MMP promoter luciferase reporter cells.
For `CCOC(=O)CON1C(=O)c2ccccc2C1=O`, the compound was classed as inactive.
With `O=C(Nc1ccc(Cc2ccncc2)cc1)c1ccc(S(=O)(=O)N2CCOCC2)cc1`, the compound was classed as inactive.
As for `COc1nc(-c2ccc(C)cc2)ccc1-c1noc(-c2ccco2)n1`, the result was inactive.
As to `Cc1nc2ccccc2n1-c1nc(-c2ccco2)cc(C(F)(F)F)n1`, the call was active.
The result for `O=S(=O)(c1ccc(S(=O)(=O)N2CCCC2)cc1)N1CCCCCC1` reads “inactive”; that for `COc1ccc(NC(=O)CCn2nnc(-c3ccc(C)cc3)n2)cc1OC`, “inactive”.
The result for `Nc1ccc2nc(-c3ccc(N)c(Cl)c3)[nH]c2c1` reads “inactive”.
The result for `NCCCCCc1nnc(SCc2cccc(Cl)c2)o1` reads “inactive”; that for `Cc1cc(N2CC34C=CC(O3)C(C(=O)O)C4C2=O)no1` (stereo not given), “inactive”; that for `Cc1nc2ccccc2n1CC(=O)OCC(=O)Nc1ccc2c(c1)OCCO2`, “inactive”.
For `NC(=O)CSc1nnnn1-c1ccc2c(c1)OCCO2`, the compound was called inactive.
The result for `Cc1ccc2nc3sc(C(=O)N4CCOCC4)c(N)c3cc2c1` reads “active”; that for `COc1ccc2c(c1OC)C(=O)N(c1ccc3c(c1)CCC3)C2=O`, “inactive”; that for `COc1cc(-c2nc(-c3cccc(C)c3)no2)cc(OC)c1OC`, “inactive”.
The result for `Cc1ccc(-c2nc(-c3ccccn3)no2)cc1Cl` reads “active”; that for `CC(C)(C)C1CCc2c(sc(NC(=O)CSc3ncn[nH]3)c2C#N)C1` (stereo not given), “inactive”.
The result for `COC(=O)c1ccc(-c2nc3ccc(C)cc3o2)cc1` reads “inactive”; that for `O=C(c1cccs1)N1CCc2ccccc21`, “inactive”; that for `COc1ccc(OC)c(C2=Nn3c(nnc3-c3cc(OC)c(OC)c(OC)c3)SC2)c1`, “inactive”.
`CCC(=O)N(Cc1ccc(S(N)(=O)=O)cc1)C1CC(=O)N(c2ccc(OC)cc2)C1=O` (stereo not given): the result was inactive.
Under `CC[C@H]1CN2CCc3cc(OC)c(OC)cc3[C@@H]2C[C@@H]1C[C@H]1NCCc2cc(OC)c(OC)cc21` stands “active”.
Under `CC(C)COc1ccc(-c2nnc(-c3ccco3)o2)cc1` stands “inactive”; under `Cc1nc2ncnn2c(Nc2ccc3c(c2)OCO3)c1Cc1ccccc1`, “inactive”.
`COc1ccc(NS(=O)(=O)c2cc(C)ccc2C)cc1`: the outcome was inactive.
Under `Cc1cc(C)n(-c2nnc(C)n2/N=C/c2cc(Br)ccc2OCc2ccccc2)n1` stands “inactive”; under `Cc1ccc(-c2cc(=O)[nH][nH]2)c(C)c1`, “inactive”; under `N#CC1=C(N)C(C#N)(C#N)[C@H](c2ccoc2)[C@H]2CN(Cc3ccccc3)CC=C12`, “active”.
Under `COc1ccc(C(=O)Nn2c(SCC(=O)c3ccccc3)nc3ccccc3c2=O)cc1` stands “inactive”.
With `O=C(Nc1ccc(N2CCCC2)cc1)c1cccc(F)c1`, the compound was classed as active.
For the compound `CNc1nnc(-c2ccncc2)s1`, the compound was called inactive.
On to `c1ccc2sc(-c3ccc4c(c3)OCO4)nc2c1`, for which the compound was called inactive.
Under `O=C(NCCOc1ccccc1)c1ccc2c(c1)OCO2` stands “active”; under `Cc1nn(C)cc1C=NCCOCc1ccccc1`, “inactive”; under `Cc1sc2nc(SCC(=O)N3CCCC3)[nH]c(=O)c2c1C`, “inactive”.
The result for `COc1cccc(C2CC(=O)Nc3cc4c(cc32)OCCO4)c1OC(C)C` (stereo not given) reads “inactive”; that for `Cc1ccc(C(=O)Nc2ccc(CC(=O)O)cc2)o1`, “inactive”; that for `O=c1/c(=C\c2ccc3c(c2)OCO3)sc2n1CCCN=2`, “inactive”.
Under `CCOC(=O)c1[nH]c(C)c(C(=O)Nc2ccc(C)cc2C)c1C` stands “inactive”; under `COc1ccc(-c2nsc3c(N4CCCC4)ncnc23)cc1`, “active”.
Take `O=c1[nH]c(NCCO)nc2ncn(Cc3ccccc3)c12`: the outcome was inactive.
Under `CCOc1ccc(-c2cc(CCCC(=O)NCCc3ccc(OC)c(OC)c3OC)no2)cc1` stands “inactive”; under `CCOC(=O)C(C)Oc1cccc2c(=O)n(CC(=O)N3CCc4ccccc43)ccc12` (stereo not given), “inactive”.
The result for `CCOc1ccc(S(=O)(=O)N(C)c2ccc(OCC(=O)N3CCOCC3)cc2)cc1` reads “inactive”; that for `Cc1nn2c(-c3ccc(Cl)cc3)nnc2s1`, “inactive”.
The result for `c1ccc(-c2noc(-c3cccc4ccccc34)n2)cc1` reads “inactive”; that for `COC(=O)Cc1ccc(NC(=O)c2ccc(Br)o2)cc1`, “inactive”; that for `Cc1nnc(SCc2cnc(-c3ccc(C(C)C)cc3)s2)n1C`, “active”.
As to `Nc1ccc(O)c(-c2nc3ccccc3s2)c1`, the result was inactive.
In the case of `Cc1c(C(=O)OCC(C)C)[nH]c2c1C(=O)CC(c1ccco1)C2` (stereo not given), the result was active.
The result for `O=C(NCc1cccnc1)C1CCN(S(=O)(=O)N2CCC3(CC2)OCCO3)CC1` reads “inactive”.
Under `CCc1ccc2oc(-c3cc(N)cc(C)c3O)nc2c1` stands “inactive”.
Under `COc1ccc2c(c1)sc1nc(-c3ccccc3)cn12` stands “active”; under `COc1cc(NC(=O)CSc2ncnc3c2cnn3Cc2ccccc2)cc(OC)c1`, “inactive”.
With `CCNS(=O)(=O)c1ccc(NC(=O)Cc2ccc(F)cc2)cc1`, the compound was called inactive.
The result for `COc1ccc(-c2cn3c(n2)CCC3)cc1` reads “inactive”.
Under `COc1ccc2sc(NC(C)=O)nc2c1` stands “inactive”; under `O=C(COc1ccccc1)Nc1nc2ccccc2[nH]1`, “inactive”; under `CCOCCCNC(=O)c1ccc2c(c1)OCO2`, “inactive”.
On to `CCCCS(=O)(=O)/C=C\C=C/S(=O)(=O)CCCC`, for which the outcome was active.
The result for `COc1ccccc1NC(=O)CN1C(=O)NC(C)(C)C1=O` reads “inactive”; that for `Cc1[nH]nc2c1C(C(C)C)C(C#N)=C(N)O2` (stereo not given), “inactive”; that for `CCCNC(=O)NC(C)C12CC3CC(CC(C3)C1)C2` (stereo not given), “inactive”.
The result for `c1ccc(-c2noc(-c3cccc4ccccc34)n2)nc1` reads “active”.
Under `CCOC(=O)C(C(=O)OCC)=C1OC(=O)c2ccccc21` stands “inactive”; under `Cc1ccc(/C=C/C(=O)c2ccccc2)cc1`, “inactive”; under `C=CCN1C(=NC(=O)CCCC(=O)O)SC2CS(=O)(=O)CC21` (stereo not given), “inactive”.
In the case of `C=CCN1CC(c2nc3ccccc3n2Cc2cccc3ccccc23)CC1=O` (stereo not given), the compound was classed as inactive.
The result for `CSc1ccc2c(c1)N(CCC1CCCCN1C)c1ccccc1S2` (stereo not given) reads “active”; that for `CNC(=O)C1CCCN1S(=O)(=O)c1ccc(OC)cc1` (stereo not given), “inactive”.
Under `CC(C)(C)NCC(O)COc1ccccc1C(=O)CCc1ccccc1` (stereo not given) stands “inactive”; under `Cc1ccc(C(=O)CC(=O)c2cc(Cl)ccc2O)cc1`, “inactive”.
The result for `Brc1cccc(-c2nc(-c3ccncc3)no2)c1` reads “inactive”; that for `O=C(C1CCCN(S(=O)(=O)c2cnc[nH]2)C1)N1CC(=O)N(CCc2ccccc2)C(=O)C1` (stereo not given), “inactive”; that for `O=C(CCl)Nc1cccc(-c2cnc3ccccc3n2)c1`, “active”.
On to `Cc1ccc2cc(CN(CC3CCCO3)S(=O)(=O)c3c(C)ccc4nsnc34)c(=O)[nH]c2c1` (stereo not given), for which the compound was called inactive.
As for `Cc1cc(OCCCCCNCCO)cc(C)c1Cl`, the call was inactive.
The result for `CC(=O)CSc1nc2ccccc2s1` reads “inactive”.
Under `COc1ccccc1NC(=O)c1ccc(N)cc1` stands “inactive”; under `Cc1ccc2nc(C3CCN(C(=O)NCc4ccccc4)CC3)[nH]c2c1`, “inactive”; under `CC(C)c1ccc2oc(-c3cc(N)ccc3O)nc2c1`, “inactive”.
The result for `Cc1csc(=O)n1CC(=O)OCc1cccc2ccccc12` reads “inactive”; that for `COc1ccc(C(=O)N2CCN(C(=O)c3cc(OC)c(OC)c(OC)c3)CC2)cc1`, “inactive”.
In the case of `O=C(c1csc2c1CCCC2)N1CCN(c2ncccn2)CC1`, the compound was called inactive.
Regarding `CCOC(=O)C1CCCn2c1nc1sc3c(c1c2=O)CCCC3` (stereo not given), the compound was called inactive.
Take `CC(C)Cn1c(N)c(C(=O)COC(=O)c2cc(C(F)(F)F)nc3ccccc23)c(=O)n(C)c1=O`: the compound was classed as inactive.
For the compound `Cc1cc2c(N)cccc2nn1`, the compound was called inactive.
As to `Fc1ccc(-c2nnc(-c3ccc(Cl)cc3)o2)cc1`, the compound was called inactive.
The result for `O=C(Nc1ccc(-c2nc3ccccc3[nH]2)cc1)C1CCCO1` (stereo not given) reads “active”; that for `O=C(Nc1nccs1)c1ccc(COc2ccccc2Br)o1`, “inactive”; that for `c1ccc(CN2CCN(c3nc4ccccc4c4ccccc34)CC2)cc1`, “inactive”.
Under `COC(=O)c1ccc(OC)c(CSc2nnc(-c3ccc(C(C)(C)C)cc3)o2)c1` stands “inactive”.
The result for `Nc1nc(-c2nc3ccccc3[nH]2)cs1` reads “inactive”.
As to `O=C(c1cccs1)N(Cc1ccco1)c1nc(-c2ccc(F)cc2)cs1`, the result was inactive.
For `COCCn1c(SCc2cnc(-c3ccccc3)s2)nnc1-c1ccncc1`, the outcome was inactive.
For the compound `O=C(Nc1nnc(-c2ccc(Cl)s2)o1)C1CCCCC1`, the outcome was inactive.
The result for `Cc1ccc(NC2=NC(c3ccc(O)cc3)n3c(nc(C)cc3=O)N2)cc1` (stereo not given) reads “inactive”.
Take `COc1ccccc1N1CCN(c2ncnc3c2oc2ccccc23)CC1`: the outcome was inactive.
Under `CC(=O)c1ccc(NC(=O)C(C)Sc2nnnn2C)cc1` (stereo not given) stands “inactive”; under `CCOC(=O)c1sc(Nc2ccc(C)cc2C)nc1C`, “inactive”; under `O=C(O)c1cnn(-c2ccccc2)c1-n1cccc1`, “inactive”.
`COc1ccc(N/C=C\C(=O)c2ccc3c(c2)OCO3)cc1`: the compound was classed as inactive.
As for `CC1=CC(C)(C)Nc2ccc(OC(=O)CN3C(=O)C4CCCCC4C3=O)cc21` (stereo not given), the compound was classed as inactive.
In the case of `O=C(c1cc(-c2ccc(Cl)cc2)on1)N1CCOCC1`, the result was inactive.
The result for `O=C(O)C1C2C=CC(C2)C1C(=O)N1CCc2ccccc21` (stereo not given) reads “inactive”; that for `COc1ccc(C2=Nc3cc(C)ccc3OC2)cc1`, “inactive”; that for `Cc1nn2cc(-c3ccc(-c4ccccc4)cc3)nc2s1`, “active”.
Under `CCN(CC)S(=O)(=O)c1ccc(NC(=O)CN(c2ccc(OC)cc2OC)S(C)(=O)=O)cc1` stands “inactive”; under `O=C(OCc1nnc(-c2ccc(Cl)cc2)o1)c1ccc(=O)n(Cc2ccccc2)n1`, “inactive”; under `COc1ccccc1NC(=O)COc1ccc(CO)cc1Cl`, “inactive”.
Under `Cn1c(=O)c2c(nc(N3CCN(Cc4ccccc4)CC3)n2CCSc2ncccn2)n(C)c1=O` stands “inactive”.
In the case of `O=C(C1CCCCC1)N(Cc1ccccc1)c1ccccn1`, the outcome was inactive.
As to `O=C(Nc1nnc(-c2ccco2)s1)c1ccccc1`, the result was inactive.
Under `CCN(CC)c1ccc(NC(=O)CCCCCN2C(=O)c3ccccc3C2=O)cc1` stands “inactive”; under `CCCCOc1cccc(C(=O)O)c1`, “inactive”; under `O=C(NCCCCCNC(=O)c1ccco1)c1ccco1`, “inactive”.
Under `COc1ccc(-c2c/c(=N\c3nc(-c4ccccc4)c(C)s3)c3ccccc3o2)cc1O` stands “active”.
Regarding `Cc1cccc(NC(=O)CCc2ccc(C)o2)c1`, the outcome was inactive.
`Cc1cc(C)c(S(=O)(=O)N2CCCCC2)c(C)c1-n1ncnn1`: the call was inactive.
`COc1cc(-c2nc(S(=O)(=O)c3ccc(C)cc3)c(N(C)C)o2)cc(OC)c1OC`: the result was inactive.
The result for `O=C(Nc1nc(-c2ccc3c(c2)OCO3)cs1)C1COc2ccccc2O1` (stereo not given) reads “inactive”; that for `Cn1c(=O)c2c(nc(NCc3cccnc3)n2Cc2cccc(C(F)(F)F)c2)n(C)c1=O`, “inactive”; that for `CN=c1scc(C)n1/N=C/c1ccc2c(c1)OCO2`, “active”.
The result for `CCOCCCNC(=O)c1ccc(OC)cc1` reads “inactive”; that for `COc1cccc(-c2cn3nc(C)c(C)nc3n2)c1`, “inactive”.
Under `Cc1ccc(C)c(CN2C(=O)C3(OCCCO3)c3ccccc32)c1` stands “inactive”.
Regarding `COc1ccc(-c2cn3c(C)c(C(=O)N4CCc5ccccc5C4)sc3n2)cc1`, the result was inactive.
For `COc1ccc(-c2cc(=O)c3ccccc3s2)cc1`, the call was inactive.
Regarding `Cc1cc(Nc2ccccc2N2CCOCC2)n2ncnc2n1`, the compound was called inactive.
`CC(C)(C)c1ccc(C(O)CCCN2CCC(C(O)(c3ccccc3)c3ccccc3)CC2)cc1` (stereo not given): the outcome was active.
The result for `COCCNC(=O)C(c1cccs1)N(Cc1cccs1)C(=O)Cn1nnc2ccccc21` (stereo not given) reads “inactive”.
